Source: PubChem BioAssay (National Center for Advancing Translational Sciences (NCATS))
Shown are actives, neighbours in structure and some others; about 7.4% of the full set was active somewhere.
SNCA viab count: cell viability loss counter-screen | HEK-293-SNCA-luc viability, GF-AFC fluorescence, 24 h | Potency, µM (titrated, usually from 57.1 µM), for the others: top-dose activity change, negative = cytotoxicity, usual class: cytotoxic | 150,000 tested, 0.12% active;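 note: 0% = DMSO-treated cells and -100% = medium-only wells without cells; nearly all actives have a fitted effect of over 30% in size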
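Cytotoxicity counterscreen: after 24 h compound treatment of genome-edited SNCA-luciferase HEK-293 cells, live-cell protease substrate GF-AFC read by fluorescence after 30 min; activity scaled between DMSO (0%) and medium-only (-100%), curves Hill-fitted.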
SNCA expr inh: reduces expression of the alpha-synuclein gene; HEK-293 SNCA-luciferase knock-in, luminescence, 24 h; Potency, µM (highest dose often 57.2 µM), for the others: top-dose activity change, negative = inhibition, usual class: inhibitors; 140,000 tested, 0.17% active; AID 1671194;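 note: plate controls were DMSO cells for no effect and cell-free wells for full effect; nearly all actives have a fitted effect of over 45% in size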
NPR1 antag: antagonists of human natriuretic peptide receptor Npr1; P16066; HEK293 hNpr1 GloSensor cGMP, ANP-stimulated luminescence; Potency, µM (titrated, usually from 46.3 µM), inactives show top-dose activity change, negative = inhibition, usual class: inhibitors; 76,000 tested, 1.6% active; calls by dose curve; note: % is set by controls: 0 for no effect and ±100 for the full control effect; nearly all actives have a fitted effect of over 60% in size
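HEK293 cells stably expressing human Npr1 and cGMP GloSensor pGS-40F, loaded 2 h with 2% GloSensor reagent, given compound 30 min at room temperature. Luminescence read before and 20 min after 0.1 nM hNppA.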
FLuc inh: blocks purified firefly luciferase enzyme activity. P08659. purified P. pyralis luciferase, luminescence, biochemical. AID 1347043. 76,000 tested, 2.5% active. Potency, µM (titrated, usually from 115 µM), actives largely listed as inhibitors; note: % is set by controls: 0 for no effect and ±100 for the full control effect; nearly all actives have a fitted effect of over 65% in size
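FLuc 10nM, D-luciferin 10uM, ATP 10uM, Mg acetate 10mM, Tris acetate pH 7.5, Tween/BSA; cpd qHTS; enzyme added last; CCD luminescence.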
HEK293 tox: HEK 293 cell cytotoxicity. HEK 293 viability, ATP luminescence (CellTiter-Glo), 48-72 h. Potency, µM (doses to about 115 µM), for the others: at the highest dose activity change, negative = cytotoxicity, hits mostly inhibitors. 94,000 tested, 6.6% active. AID 1345083; note: % is set by controls: 0 for no effect and ±100 for the full control effect; nearly all actives have a fitted effect of over 60% in size
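Cells seeded first (HEK 293, 250 cells/well), then compound added by pintool. Incubation ran 48 or 72 hr at 37 degree Celsius. CellTiter-Glo was added and luminescence imaged after 10 min at room temperature.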
3T3 cytotox: kills NIH 3T3 cells; Potency, µM (series often up to 96.7 µM), for inactives: at the highest dose activity change, negative = cytotoxicity, usual class: inhibitors; AID 1345082; NIH 3T3 viability, CellTiter-Glo ATP luminescence, 48-72 h; 94,000 tested, 4.3% active; note: % is set by controls: 0 for no effect and ±100 for the full control effect; nearly all actives have a fitted effect of over 55% in size
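Cytotoxicity is measured as loss of cellular ATP: NIH 3T3 cells (400/well) are exposed to compound for 48 or 72 hr at 37 °C, then CellTiter-Glo luminescence is imaged after 10 min at room temperature.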
Npr1 antag conf: hNpr1 antagonism, confirmation assay; shares compounds with NPR1 antag; HEK293 hNpr1 cGMP GloSensor luminescence, ANP-stimulated; Potency, µM (top dose mostly 57.6 µM), for inactives: at the top dose activity change, negative = inhibition, most hits filed as inhibitors; 1,400 tested, 76% active; AID 1347044; calls by dose curve; note: nearly all actives have a fitted effect of over 70% in size
NPR2 antag: hNpr2 antagonism, selectivity versus Npr1; shares compounds with NPR1 antag; HEK293 hNpr2 GloSensor cGMP luminescence, CNP-stimulated; Potency, µM (titrated, usually from 57.6 µM), without a hit: at the top dose activity change, negative = inhibition, hits mostly inhibitors; 1,400 tested, 67% active; calls by dose curve; note: nearly all actives have a fitted effect of over 70% in size
FLuc counter: FLuc enzyme inhibition, Npr1 counter-screen | shares compounds with NPR1 antag | AID 1347047 | purified FLuc enzyme, luminescence, Km substrate | 1,400 tested, 0.7% active | Potency, µM (titrated, usually from 57.6 µM), for inactives: at the top dose activity change, negative = inhibition, usual class: inhibitors; note: series mostly up to about 58 µM; 0% is about no effect
GloSensor ctrl: control cell line activity, Npr1 antagonist counter-screen | 1,400 tested, 69% active | HEK293 GloSensor cGMP, SNP-stimulated, luminescence | AID 1347051 | Potency, µM (titrated, usually from 57.6 µM), inactives show at the highest dose activity change, negative = inhibition, most hits filed as inhibitors | shares compounds with NPR1 antag; calls by dose curve; note: % is set by controls: 0 for no effect and ±100 for the full control effect; nearly all actives have a fitted effect of over 70% in size
* = called active by the depositor; i = inactive; u = inconclusive; x = not tested or not shown; [ ] = dose if it differs, or a comment. Unless noted, calls come from the whole dose curve; as a rule, active = well fitted curve in the direction sought with a large enough effect; inconclusive = small, poorly fitted or top-dose-only effect, or another doubt; inactive = no such curve, though single readings can be large; an effect the other way counts as inactive or inconclusive. Potency is the fitted concentration of half-maximal effect.

SMILES	SNCA viab count	SNCA expr inh	NPR1 antag	FLuc inh	HEK293 tox	3T3 cytotox	Npr1 antag conf	NPR2 antag	FLuc counter	GloSensor ctrl
CN(C(=O)C1(c2ccc(Cl)cc2)CCOCC1)C1CCc2ccccc21 (stereo not given)	-6%	-5%	x	x	u	u	19µM*	9.7µM*	5%	6%
COc1ccc(CC(=O)N2CCC(Cc3nc(-c4ccccc4)no3)CC2)cc1Cl	-14%	u	13µM*	i	u	35µM*	24µM*	27µM*	2%	24µM*
O=C(C1CCN([S+](=O)([O-])c2cccs2)CC1)N1CCC(N2Cc3ccccc3C2=O)CC1	1%	-1%	x	x	u	u	x	x	x	x
COC(=O)CNC(=O)c1cc(-c2ccsc2)c2nncn2n1	2%[87.6 µM]	25%[87.6 µM]	x	x	1%[172 µM]	-27%[138 µM]	x	x	x	x
O=C(c1cccc2[nH]ccc12)N1CCCN(c2cc(-c3ccc(Cl)cc3)[nH]n2)CC1	-22%	6%	10µM*	i	u	u	15µM*	19µM*	u	14µM*
OC(c1cccc(C(F)(F)F)c1)c1nc(Nc2ccc3c(c2)OCO3)n[nH]1 (stereo not given)	-1%[87.6 µM]	-1%[87.6 µM]	u	i	u	u	u	u	-14%[86.2 µM]	u
COc1cc(OC)cc(C(=O)N2CCC(Cc3nc(-c4ccc(F)cc4)no3)CC2)c1	-6%	u	13µM*	i	32µM*	u	15µM*	22µM*	0%	15µM*
Cc1cc(F)ccc1NC(=O)c1cnc(-c2ccc(F)cc2)nc1-c1ccncc1	u	-18%	-24%	i	-6%	-3%	x	x	x	x
CCN1C(=O)Cc2ccccc2C1C(=O)NCc1ccccc1Br (stereo not given)	6%	27%	-23%	i	-19%	-6%	-29%	u	-14%	-9%
Cc1ccccc1CN1CCc2nc(N3CCN(C)CC3)[nH]c(=O)c2CC1	-1%	-3%	2%	i	4%	i	x	x	x	x
COC(=O)N1CCCCC(NC(=O)CCCc2nc(-c3ccccc3C)no2)C1 (stereo not given)	-19%	-29%	13µM*	i	35µM*	u	17µM*	19µM*	-1%	19µM*
CC1=C(C(=O)OC(C)C)C(c2ccc(C)cc2C)N2C(CC(=O)N3CCCC3)=CSC2=N1 (stereo not given)	-14%	-3%	u	i	u	u	u	u	-8%	u
COc1ccc(-n2c(=O)c(C(=O)NC3CCCC3)nc3cccnc32)cc1	-2%	23%	x	x	1%	-7%	x	x	x	x
Cc1ncsc1CN1CCCCC1c1nc(CCOc2ccc(F)cc2)no1 (stereo not given)	4%	u	10µM*	i	16µM*	u	22µM*	19µM*	-1%	19µM*
COc1ccc2nc(C[C@@H]3C[C@@H](C(C)C)[C@H](CNC(=O)CC4(CC(=O)O)CCCC4)C=C3C)[nH]c2c1	-20%	-1%	-1%	i	-26%	-26%	x	x	x	x
